tested on: LXRa:RXRa (NR concentration 270 nM, RXRa partner concentration 90 nM); assay: PBM binding z-score (relative to random genomic background probes); higher = stronger binding; sequences stand for … in GC…GCGATTGACAGCGTAGAATGAAGG
In short: (§1)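 For binding z-scores, the reference was random background probes on custom Agilent 4×180K protein-binding microarrays. These arrays were incubated 1 h with ligand-free nuclear receptor dimers in PBS pH 7.4, 2% milk, 0.02% Triton X-100, 1 mM DTT, 0.2 mg/mL BSA and 0.4 mg/ml salmon testes DNA. Fluorescence was scanned after antibody detection of each partner (one per run) and regression-normalized.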

Sequence | PBM binding z-score
ATCGAAAGGTCGACGAGGTGAATATACACCGTTT | 3.82
CGTCCTAGGTCAAGGTCAGTGAAAGAGACTCGAA | 4.07
CTCGAAAGGTCGTGCTCAGGTGAGCATACCAAAC | 4.04
ATCGAAAGGTCGAAGGTGAGTATACCCACCCGAA | 3.8
CCGGCTGGGGCAGAAAGGTTACCATACCATCCGG | 0.439
AGAATGAGGTTATTAAGACCAGGGAATTGCGGTC | 1.52
ATCGAACGGTCGAAGGTGAGTATACCCACCCGAA | -0.0927
CATACAGGGTCAGCTAGGCAAGAGTAGGGACGGC | 2.76
AGAATGAGGTTAAGATCAGGGAAACAGAATACAT | 2.14
ACAGACAGGTGAGGGAAGGTAACTCAGCTGGACG | 0.155
GCTAGTTGGTCAGTAGAAGGTCACACACCGGTCG | 2.35
CCAGACAGGTGAGAAGGCAACTCAGCCTCGATTA | -0.0895
ATCTCTAGGTAAAGTTCCGTGAAAGATCGATAGA | 0.229
TCTAGTTGGTCACGGAGGTCACGCACGACGGGTA | 4.14
TTACCATGGTGAAAGGTCGTTGATGCACGCCTTG | 1.93
CGAACTAGGTCATTGACAGGACATTGAATAGTAA | 3.53
GGAACGAGGGCAAGTAGATAGCAGAGTTTGATGG | 0.278
AGAACGAGGGCACGCTGAGTTGATCGCAGAGTAG | 0.604
CATCCAGGGTCAGCTAGGCCAGAGTAGGGACGGC | 3.12
CCGAGTAGGTTATGGGGAATTCAGGCAACGGTGA | 0.544

Sequence | PBM binding z-score
ACTCGGAGGACAAAGGTCGGAGCTACGCCAGTGA | 1.18
GGAACGAGGGCAAAGTTGACAGCATCTGTCGACG | 1.27
TCTTGTTGATCAAGCAGGTTAAGAAAGCCTGAGT | 0.33
CCGAGTAGGTTATGGGGCCTTCAGGCAACGGTGA | 0.107
TCTCGGAGGACGCGAAAGGTCAGAGCTCGACATC | 3.21
TAGCCTAGGTCAGATTGGGCCAGTATACGCTATA | 1.25
GATATTAGTTGAAAGGGCAACCGAATGATTCTCG | 1.12
GGAACGAGGGCAAGCTGATAGCAGAGTTTGATGG | 0.065
CCGACTGGGGCACGGTTACCATAACGCACAGCCA | -0.079
GCAGACAGGTGGAACGCAGGTAACTCAGGGTGGC | -0.547
AGAATGAGGCTATACGTAGATCAGGGAAGAAAGT | -0.526
CCAGACAGGTGAGAAGGTACCTCAGCCTCGATTA | -0.333
GCTAGCAGGCCATTTGCGTCACTCAATGACGGGC | -0.808
ATCGAAAGTTCGACGAGGTGAGTATACACCGTTT | 0.833
CCTCAGAGGACAACAGGAGGTCAGAGCTGCCAGA | 2.25
CGTCAAAGTTCAACTAAGGTAACGTACAGCACGC | 6.41
GAAACAGGGTCAAGGCCAGAGTACGCGTATTGAT | 4.18
GCTTGTAGATCAAGGTTAAGAACGACTAAGCTAA | 0.622
TCTTGTAGATCAAAGGTTAAGAATGCCGAAGCCT | 2.06
GCTTGTAGTTCAAGGTTAAGAAAGACTAAGCTAA | 2.43

tested on: LXRa homodimer (NR concentration 270 nM); assay: as above
In short: as §1

Sequence | PBM binding z-score
ATCGAAAGGTCGACGAGGTGAATATACACCGTTT | 0.162
CGTCCTAGGTCAAGGTCAGTGAAAGAGACTCGAA | 0.811
CTCGAAAGGTCGTGCTCAGGTGAGCATACCAAAC | -0.293
ATCGAAAGGTCGAAGGTGAGTATACCCACCCGAA | 0.189
CCGGCTGGGGCAGAAAGGTTACCATACCATCCGG | -0.422
AGAATGAGGTTATTAAGACCAGGGAATTGCGGTC | -0.287
ATCGAACGGTCGAAGGTGAGTATACCCACCCGAA | -0.458
CATACAGGGTCAGCTAGGCAAGAGTAGGGACGGC | -0.331
AGAATGAGGTTAAGATCAGGGAAACAGAATACAT | -0.0625
ACAGACAGGTGAGGGAAGGTAACTCAGCTGGACG | -0.368
GCTAGTTGGTCAGTAGAAGGTCACACACCGGTCG | 2.32
CCAGACAGGTGAGAAGGCAACTCAGCCTCGATTA | -0.234
ATCTCTAGGTAAAGTTCCGTGAAAGATCGATAGA | 0.166
TCTAGTTGGTCACGGAGGTCACGCACGACGGGTA | 2.94
TTACCATGGTGAAAGGTCGTTGATGCACGCCTTG | 0.41
CGAACTAGGTCATTGACAGGACATTGAATAGTAA | 1.19
GGAACGAGGGCAAGTAGATAGCAGAGTTTGATGG | -0.397
AGAACGAGGGCACGCTGAGTTGATCGCAGAGTAG | -0.623
CATCCAGGGTCAGCTAGGCCAGAGTAGGGACGGC | -0.152
CCGAGTAGGTTATGGGGAATTCAGGCAACGGTGA | 0.111

Sequence | PBM binding z-score
ACTCGGAGGACAAAGGTCGGAGCTACGCCAGTGA | -0.439
GGAACGAGGGCAAAGTTGACAGCATCTGTCGACG | -0.425
TCTTGTTGATCAAGCAGGTTAAGAAAGCCTGAGT | -0.00348
CCGAGTAGGTTATGGGGCCTTCAGGCAACGGTGA | -0.191
TCTCGGAGGACGCGAAAGGTCAGAGCTCGACATC | 1.27
TAGCCTAGGTCAGATTGGGCCAGTATACGCTATA | -0.472
GATATTAGTTGAAAGGGCAACCGAATGATTCTCG | 0.566
GGAACGAGGGCAAGCTGATAGCAGAGTTTGATGG | -0.473
CCGACTGGGGCACGGTTACCATAACGCACAGCCA | -0.346
GCAGACAGGTGGAACGCAGGTAACTCAGGGTGGC | -0.822
AGAATGAGGCTATACGTAGATCAGGGAAGAAAGT | -0.213
CCAGACAGGTGAGAAGGTACCTCAGCCTCGATTA | -0.205
GCTAGCAGGCCATTTGCGTCACTCAATGACGGGC | -0.589
ATCGAAAGTTCGACGAGGTGAGTATACACCGTTT | -0.161
CCTCAGAGGACAACAGGAGGTCAGAGCTGCCAGA | 2.4
CGTCAAAGTTCAACTAAGGTAACGTACAGCACGC | 4.76
GAAACAGGGTCAAGGCCAGAGTACGCGTATTGAT | -0.0634
GCTTGTAGATCAAGGTTAAGAACGACTAAGCTAA | -0.347
TCTTGTAGATCAAAGGTTAAGAATGCCGAAGCCT | 0.248
GCTTGTAGTTCAAGGTTAAGAAAGACTAAGCTAA | 0.162
